Source: the supplement of paper PMC10849652
About 7,900 targets were measured; listed, in parts, are those with a hit and a random draw of the rest. About 0.6% of all pairs of compound and target were hits.

These targets were tested with COC(=O)[C@H](CCSC)NC(=O)C1=C(C=C(C=C1)NC[C@H](CS)N)C2=CC=CC=C2 (assay: log2 fold change, soluble protein after heating vs DMSO (PISA); higher = thermal stabilisation; K562 cells, 10 uM, 30 min; active = over 0.2 and 3.5 SD of the protein, either way, in both replicates (recomputed)).
Summary of the method: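 Values are thermal stability changes relative to control samples and are taken from duplicates. They are stated as log2 fold changes. Before quantification by TMTpro 16plex LC-MS/MS with equalised channel sums, K562 cells at 2×10^6 cells/mL were treated with 10 μM compound for 30 min, heated in aliquots for 3 min across 48°C-58°C, pooled, extracted in PBS with 0.5% NP-40 at 4°C, and centrifuged at 21,000xg for 90 min to give the soluble supernatant.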

Sequence of UniProt Q07973 (Q07973 whole entry, looked up): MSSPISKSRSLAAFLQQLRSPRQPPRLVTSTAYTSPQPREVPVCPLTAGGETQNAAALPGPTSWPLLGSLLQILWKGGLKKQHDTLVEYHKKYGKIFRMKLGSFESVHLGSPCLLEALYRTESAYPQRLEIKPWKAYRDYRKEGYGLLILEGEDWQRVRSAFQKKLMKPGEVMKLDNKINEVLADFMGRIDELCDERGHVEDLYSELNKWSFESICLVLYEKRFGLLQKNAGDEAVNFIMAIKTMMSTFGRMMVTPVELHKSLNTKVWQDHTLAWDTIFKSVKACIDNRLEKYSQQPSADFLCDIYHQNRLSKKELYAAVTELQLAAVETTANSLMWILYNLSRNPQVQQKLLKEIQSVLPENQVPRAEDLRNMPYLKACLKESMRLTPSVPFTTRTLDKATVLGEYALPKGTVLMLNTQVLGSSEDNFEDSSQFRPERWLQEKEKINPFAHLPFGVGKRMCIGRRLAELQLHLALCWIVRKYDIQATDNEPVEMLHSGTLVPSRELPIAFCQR
Sequence of UniProt O00418 (O00418 whole entry, looked up): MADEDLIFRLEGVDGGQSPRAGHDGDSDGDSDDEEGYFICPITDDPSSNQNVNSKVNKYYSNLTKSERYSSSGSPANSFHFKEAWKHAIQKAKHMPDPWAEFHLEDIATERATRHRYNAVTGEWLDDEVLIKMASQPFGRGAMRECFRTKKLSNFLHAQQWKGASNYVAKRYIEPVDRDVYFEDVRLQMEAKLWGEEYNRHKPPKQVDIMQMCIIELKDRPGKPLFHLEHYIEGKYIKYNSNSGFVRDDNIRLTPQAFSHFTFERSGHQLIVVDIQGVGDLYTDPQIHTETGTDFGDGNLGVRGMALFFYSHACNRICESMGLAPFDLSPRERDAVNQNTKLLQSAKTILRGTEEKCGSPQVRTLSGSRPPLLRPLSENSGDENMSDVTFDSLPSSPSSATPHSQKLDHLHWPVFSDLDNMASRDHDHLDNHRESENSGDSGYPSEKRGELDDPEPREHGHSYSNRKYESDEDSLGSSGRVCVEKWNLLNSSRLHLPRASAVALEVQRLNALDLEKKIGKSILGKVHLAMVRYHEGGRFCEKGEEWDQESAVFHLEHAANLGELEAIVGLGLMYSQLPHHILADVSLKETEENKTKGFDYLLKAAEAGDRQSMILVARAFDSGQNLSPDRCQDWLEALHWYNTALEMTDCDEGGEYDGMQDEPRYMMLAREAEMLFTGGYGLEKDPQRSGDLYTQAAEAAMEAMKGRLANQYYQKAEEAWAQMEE
Sequence of UniProt Q16531 (Q16531 whole entry, looked up): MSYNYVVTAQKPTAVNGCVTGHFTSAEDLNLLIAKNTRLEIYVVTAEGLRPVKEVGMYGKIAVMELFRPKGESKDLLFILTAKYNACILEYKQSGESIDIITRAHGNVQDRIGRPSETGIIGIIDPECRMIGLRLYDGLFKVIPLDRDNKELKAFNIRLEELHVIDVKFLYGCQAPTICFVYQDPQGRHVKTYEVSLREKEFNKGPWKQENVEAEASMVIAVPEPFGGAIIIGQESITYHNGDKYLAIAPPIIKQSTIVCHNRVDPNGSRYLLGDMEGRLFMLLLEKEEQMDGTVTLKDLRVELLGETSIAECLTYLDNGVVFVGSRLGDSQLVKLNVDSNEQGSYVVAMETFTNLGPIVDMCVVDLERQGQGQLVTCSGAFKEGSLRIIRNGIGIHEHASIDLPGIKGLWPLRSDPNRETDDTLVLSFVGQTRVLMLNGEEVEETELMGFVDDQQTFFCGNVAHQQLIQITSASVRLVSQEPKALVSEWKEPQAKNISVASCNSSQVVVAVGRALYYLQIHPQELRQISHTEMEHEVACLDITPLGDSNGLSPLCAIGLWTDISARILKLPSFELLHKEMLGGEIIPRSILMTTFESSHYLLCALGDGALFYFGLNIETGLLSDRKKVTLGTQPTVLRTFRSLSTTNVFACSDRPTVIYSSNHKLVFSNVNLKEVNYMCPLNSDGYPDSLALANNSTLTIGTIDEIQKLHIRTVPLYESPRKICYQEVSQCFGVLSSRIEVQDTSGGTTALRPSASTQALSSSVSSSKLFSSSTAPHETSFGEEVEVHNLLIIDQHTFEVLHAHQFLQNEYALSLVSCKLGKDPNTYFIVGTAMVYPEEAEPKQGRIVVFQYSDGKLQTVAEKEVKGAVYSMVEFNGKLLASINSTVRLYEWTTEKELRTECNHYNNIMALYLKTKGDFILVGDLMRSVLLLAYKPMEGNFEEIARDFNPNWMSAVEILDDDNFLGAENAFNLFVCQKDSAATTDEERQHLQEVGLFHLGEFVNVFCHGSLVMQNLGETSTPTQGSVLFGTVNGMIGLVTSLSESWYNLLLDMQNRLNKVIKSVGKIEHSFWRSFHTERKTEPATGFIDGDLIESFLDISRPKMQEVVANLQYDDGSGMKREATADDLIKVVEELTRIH
Sequence of UniProt Q8WYA6 (Q8WYA6 whole entry, looked up): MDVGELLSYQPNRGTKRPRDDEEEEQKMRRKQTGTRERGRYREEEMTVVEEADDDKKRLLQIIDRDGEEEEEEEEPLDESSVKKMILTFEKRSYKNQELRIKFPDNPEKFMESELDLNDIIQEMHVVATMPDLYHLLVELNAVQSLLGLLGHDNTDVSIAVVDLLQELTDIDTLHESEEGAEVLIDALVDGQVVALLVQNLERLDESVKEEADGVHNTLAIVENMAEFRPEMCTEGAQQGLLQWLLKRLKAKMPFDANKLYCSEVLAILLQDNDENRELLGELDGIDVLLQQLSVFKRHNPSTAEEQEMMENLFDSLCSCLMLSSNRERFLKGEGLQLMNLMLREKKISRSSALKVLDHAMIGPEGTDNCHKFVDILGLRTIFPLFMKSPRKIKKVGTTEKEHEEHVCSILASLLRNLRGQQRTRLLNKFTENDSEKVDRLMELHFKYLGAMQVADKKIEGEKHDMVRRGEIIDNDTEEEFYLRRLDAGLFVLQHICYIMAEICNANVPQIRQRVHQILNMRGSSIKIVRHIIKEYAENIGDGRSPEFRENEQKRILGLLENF
Sequence of UniProt Q01780 (Q01780 whole entry, looked up): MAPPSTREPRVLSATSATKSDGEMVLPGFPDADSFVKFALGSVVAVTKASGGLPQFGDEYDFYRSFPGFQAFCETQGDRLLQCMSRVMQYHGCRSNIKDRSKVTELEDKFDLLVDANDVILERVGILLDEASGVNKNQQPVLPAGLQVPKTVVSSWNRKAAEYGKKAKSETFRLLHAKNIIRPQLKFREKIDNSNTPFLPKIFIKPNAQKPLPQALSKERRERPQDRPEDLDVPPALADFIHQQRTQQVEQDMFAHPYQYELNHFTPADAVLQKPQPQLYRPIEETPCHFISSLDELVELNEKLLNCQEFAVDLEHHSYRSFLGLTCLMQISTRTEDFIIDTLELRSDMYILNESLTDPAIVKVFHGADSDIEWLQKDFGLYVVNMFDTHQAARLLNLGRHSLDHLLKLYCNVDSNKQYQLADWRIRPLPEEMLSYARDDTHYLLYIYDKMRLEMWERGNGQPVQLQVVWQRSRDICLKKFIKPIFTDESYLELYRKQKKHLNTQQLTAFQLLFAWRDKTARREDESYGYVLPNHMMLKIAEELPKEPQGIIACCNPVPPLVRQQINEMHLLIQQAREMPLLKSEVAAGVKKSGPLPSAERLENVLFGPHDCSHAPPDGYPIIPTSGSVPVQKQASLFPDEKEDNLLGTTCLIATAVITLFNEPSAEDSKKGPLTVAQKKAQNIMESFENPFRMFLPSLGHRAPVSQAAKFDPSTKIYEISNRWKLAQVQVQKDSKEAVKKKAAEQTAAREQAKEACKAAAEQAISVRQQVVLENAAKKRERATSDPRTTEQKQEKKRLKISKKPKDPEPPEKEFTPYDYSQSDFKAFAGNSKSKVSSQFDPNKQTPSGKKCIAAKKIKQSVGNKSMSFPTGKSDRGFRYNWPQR
Sequence of UniProt P09622 (P09622 whole entry, looked up): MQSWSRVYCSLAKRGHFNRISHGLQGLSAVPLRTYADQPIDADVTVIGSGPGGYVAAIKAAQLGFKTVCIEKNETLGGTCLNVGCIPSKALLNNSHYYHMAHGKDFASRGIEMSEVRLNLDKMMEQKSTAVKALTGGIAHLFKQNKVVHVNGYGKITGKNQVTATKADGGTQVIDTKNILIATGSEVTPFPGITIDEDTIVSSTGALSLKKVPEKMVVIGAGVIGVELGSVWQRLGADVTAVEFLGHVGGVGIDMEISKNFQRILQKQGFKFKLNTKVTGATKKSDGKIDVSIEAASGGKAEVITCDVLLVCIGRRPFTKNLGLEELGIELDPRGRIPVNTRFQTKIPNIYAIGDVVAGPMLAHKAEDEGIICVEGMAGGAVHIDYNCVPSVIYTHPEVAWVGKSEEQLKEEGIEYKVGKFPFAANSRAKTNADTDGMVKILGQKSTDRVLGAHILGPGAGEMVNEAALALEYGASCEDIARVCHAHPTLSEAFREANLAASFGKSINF
Sequence of UniProt O43237 (O43237 whole entry, looked up): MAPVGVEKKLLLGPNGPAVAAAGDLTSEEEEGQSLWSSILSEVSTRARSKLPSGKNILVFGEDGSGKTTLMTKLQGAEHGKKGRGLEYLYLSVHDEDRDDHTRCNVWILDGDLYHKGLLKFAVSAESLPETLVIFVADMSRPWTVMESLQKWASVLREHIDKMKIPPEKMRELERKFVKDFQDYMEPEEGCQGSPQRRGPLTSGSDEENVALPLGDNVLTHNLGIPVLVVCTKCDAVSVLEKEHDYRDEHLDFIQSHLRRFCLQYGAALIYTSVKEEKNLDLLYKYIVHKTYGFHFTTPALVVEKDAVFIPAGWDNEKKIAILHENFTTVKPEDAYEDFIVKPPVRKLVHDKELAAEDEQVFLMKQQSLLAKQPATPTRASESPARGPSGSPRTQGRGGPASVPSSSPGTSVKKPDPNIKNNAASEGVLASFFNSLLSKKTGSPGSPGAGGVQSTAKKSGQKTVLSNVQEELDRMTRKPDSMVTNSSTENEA
Sequence of UniProt Q6P3W2 (Q6P3W2 whole entry, looked up): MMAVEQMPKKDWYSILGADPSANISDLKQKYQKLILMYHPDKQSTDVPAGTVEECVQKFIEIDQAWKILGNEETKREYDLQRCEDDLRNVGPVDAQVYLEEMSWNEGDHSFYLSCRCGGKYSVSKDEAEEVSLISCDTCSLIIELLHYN

log2 fold change, inactive:
FAM207A (UniProt Q9NSI2) 0.031, FAM160B1 (UniProt Q5W0V3) 0.072, EDC3 (UniProt Q96F86) 0.005, DSN1 (UniProt Q9H410) 0.029, DNAJB1 (UniProt P25685) -0.017, EEF2K (UniProt O00418) -0.266, DNAJB12 (UniProt Q9NXW2) -0.021, DDB1 (UniProt Q16531) 0, FAM3A (UniProt P98173) -0.041, EXOSC10 (UniProt Q01780) 0.123, EEF1A1 (UniProt P68104) -0.059, FAM118B (UniProt Q9BPY3) -0.037, CTSZ (UniProt Q9UBR2) 0.027, DOCK8 (UniProt Q8NF50) -0.154, DNAJC24 (UniProt Q6P3W2) 0.099, DHRS3 (UniProt O75911) 0.027, ELAC1 (UniProt Q9H777) 0.022, EIF4G3 isoform 3 (UniProt O43432) -0.025, FAM118A (UniProt Q9NWS6) -0.079, CTNNBL1 (UniProt Q8WYA6) -0.19, DTWD1 (UniProt Q8N5C7) -0.143, DOLPP1 (UniProt Q86YN1) 0.156, DNAH11 (UniProt Q96DT5) 0.049, FAM193B (UniProt Q96PV7) 0.044, DYNC1LI2 (UniProt O43237) 0.016, DAXX (UniProt Q9UER7) 0.109, DENND10 (UniProt Q8TCE6) -0.048, DLD (UniProt P09622) 0.047, DYRK1A isoform 2 (UniProt Q13627) -0.021, EIF4E2 (UniProt O60573) -0.013, FAM241A (UniProt Q8N8J7) 0.03, CTSH (UniProt P09668) 0.02, CYP24A1 (UniProt Q07973) 0.016, CTNNB1 (UniProt P35222) -0.015
